# Activity calls are given as the source filed them.
# Assays:
# [1] = optical density shifts of acrAB sulA E. coli – strain DRC41, OD650, 48 h, E. coli filamentation inducer project, primary screen (AID 1152); conditions: higher = more signal, called active from +8 up or from −8 down;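 also: E. coli MC1000 strain DRC41 lacking acrAB efflux pump and sulA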
# [2] = probe aLefty1 binding on compound microarray – biochemical, small-molecule microarray, 635/667 nm fluorescence, primary screen (AID 1153); conditions: higher = more signal;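 also: score merges spot fluorescence with signal-to-noise ratio from the scanned slide images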
# [3] = plasmodial surface anion channel blockers, osmotic lysis – cell-based, P. falciparum Indochina, OD700, 1 h, primary screen (AID 1154); conditions: P. falciparum Indochina infected RBC osmotic lysis, higher = more signal, called active from +8 up or from −8 down
# [4] = plasmodial surface anion channel blockers, osmotic lysis – cell-based, P. falciparum Indochina, OD700, 2 h, primary screen (AID 1155);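 also: lysis reports solute entry through the parasite surface anion channel PSAC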; conditions: P. falciparum Indochina infected erythrocytes, higher = more signal, called active from +8 up or from −8 down
# [5] = changes in parasitized red cell lysis, either direction – P. falciparum Indochina, OD700, 3 h, PSAC antagonist project, primary screen (AID 1156); conditions: P. falciparum-infected erythrocytes, osmotic lysis, higher = more signal, called active from +8 up or from −8 down
# [6] = plasmodial surface anion channel blockers, osmotic lysis – cell-based, P. falciparum Indochina, OD700, 18 h, primary screen (AID 1157); conditions: P. falciparum Indochina infected erythrocytes, osmotic lysis OD700, 18 h; higher = more signal, called active from +8 up or from −8 down
# [7] = S6 kinase pathway phospho-S6 level changes – cell-based, A549, cytoblot, luminescence, serum-stimulated, primary screen (AID 1158); conditions: 5 h, higher = more signal;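 also: serum-stimulated A549 lung adenocarcinoma cells; signal is phosphorylated S6 detected by cytoblot immunostaining with HRP secondary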
# [8] = target: NADPH oxidase 2 (Homo sapiens) (UniProt P04839); assay: compounds shifting NOX2 Amplex Red fluorescence – cell-based, HEK293-NOX2, PMA-stimulated, NOX inhibitor project, primary screen (AID 1159); conditions: 45 min, higher = more signal, called active from +8 up or from −8 down; also: test concentration not given here
# NADPH oxidase 2 (Homo sapiens), sequence (P04839 whole entry, looked up): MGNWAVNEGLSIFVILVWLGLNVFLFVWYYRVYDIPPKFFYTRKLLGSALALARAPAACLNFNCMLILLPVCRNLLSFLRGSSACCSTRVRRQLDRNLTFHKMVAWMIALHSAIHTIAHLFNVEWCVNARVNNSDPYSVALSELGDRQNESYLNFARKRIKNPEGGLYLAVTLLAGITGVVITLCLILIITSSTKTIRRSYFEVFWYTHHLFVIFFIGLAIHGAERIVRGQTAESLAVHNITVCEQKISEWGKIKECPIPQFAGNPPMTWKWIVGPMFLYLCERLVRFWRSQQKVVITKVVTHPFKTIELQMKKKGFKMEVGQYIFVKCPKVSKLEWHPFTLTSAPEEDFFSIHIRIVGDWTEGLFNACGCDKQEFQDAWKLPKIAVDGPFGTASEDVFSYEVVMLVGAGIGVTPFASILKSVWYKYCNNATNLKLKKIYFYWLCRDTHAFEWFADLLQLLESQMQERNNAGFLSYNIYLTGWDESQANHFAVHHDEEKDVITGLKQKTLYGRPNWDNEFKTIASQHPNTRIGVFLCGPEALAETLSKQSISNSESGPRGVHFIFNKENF
# [9] = target: NADPH oxidase 4 (Homo sapiens) (UniProt Q9NPH5); assay: compounds shifting NOX4 Amplex Red fluorescence – cell-based, HEK293-NOX4, tetracycline-induced, NOX inhibitor project, primary screen (AID 1160); conditions: HEK293-NOX4, Amplex Red H2O2 fluorescence, 45 min; higher = more signal, called active from +8 up or from −8 down
# NADPH oxidase 4 (Homo sapiens), sequence (Q9NPH5 whole entry, looked up): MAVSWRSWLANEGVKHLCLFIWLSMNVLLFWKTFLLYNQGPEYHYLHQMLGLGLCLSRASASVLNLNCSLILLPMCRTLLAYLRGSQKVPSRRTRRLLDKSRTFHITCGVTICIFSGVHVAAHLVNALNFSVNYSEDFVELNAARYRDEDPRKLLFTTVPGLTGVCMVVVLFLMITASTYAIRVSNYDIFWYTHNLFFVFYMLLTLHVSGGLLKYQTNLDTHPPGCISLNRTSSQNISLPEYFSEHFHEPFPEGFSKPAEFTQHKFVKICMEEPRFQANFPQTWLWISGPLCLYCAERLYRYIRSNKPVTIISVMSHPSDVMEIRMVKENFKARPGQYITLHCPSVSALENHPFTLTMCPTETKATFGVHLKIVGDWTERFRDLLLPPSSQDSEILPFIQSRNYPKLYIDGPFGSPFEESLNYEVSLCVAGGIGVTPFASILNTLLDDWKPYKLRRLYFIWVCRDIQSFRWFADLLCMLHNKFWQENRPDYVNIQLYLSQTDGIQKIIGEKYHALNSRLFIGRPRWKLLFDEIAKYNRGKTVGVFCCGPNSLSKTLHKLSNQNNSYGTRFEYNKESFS
# [10] = target: NADPH oxidase 5 (Homo sapiens) (UniProt Q96PH1); assay: compounds shifting NOX5 Amplex Red fluorescence – cell-based, HEK293-NOX5, NOX inhibitor project, primary screen (AID 1161); conditions: HEK293-NOX5, ionomycin, 45 min, higher = more signal
# NADPH oxidase 5 (Homo sapiens), sequence (Q96PH1 whole entry, looked up): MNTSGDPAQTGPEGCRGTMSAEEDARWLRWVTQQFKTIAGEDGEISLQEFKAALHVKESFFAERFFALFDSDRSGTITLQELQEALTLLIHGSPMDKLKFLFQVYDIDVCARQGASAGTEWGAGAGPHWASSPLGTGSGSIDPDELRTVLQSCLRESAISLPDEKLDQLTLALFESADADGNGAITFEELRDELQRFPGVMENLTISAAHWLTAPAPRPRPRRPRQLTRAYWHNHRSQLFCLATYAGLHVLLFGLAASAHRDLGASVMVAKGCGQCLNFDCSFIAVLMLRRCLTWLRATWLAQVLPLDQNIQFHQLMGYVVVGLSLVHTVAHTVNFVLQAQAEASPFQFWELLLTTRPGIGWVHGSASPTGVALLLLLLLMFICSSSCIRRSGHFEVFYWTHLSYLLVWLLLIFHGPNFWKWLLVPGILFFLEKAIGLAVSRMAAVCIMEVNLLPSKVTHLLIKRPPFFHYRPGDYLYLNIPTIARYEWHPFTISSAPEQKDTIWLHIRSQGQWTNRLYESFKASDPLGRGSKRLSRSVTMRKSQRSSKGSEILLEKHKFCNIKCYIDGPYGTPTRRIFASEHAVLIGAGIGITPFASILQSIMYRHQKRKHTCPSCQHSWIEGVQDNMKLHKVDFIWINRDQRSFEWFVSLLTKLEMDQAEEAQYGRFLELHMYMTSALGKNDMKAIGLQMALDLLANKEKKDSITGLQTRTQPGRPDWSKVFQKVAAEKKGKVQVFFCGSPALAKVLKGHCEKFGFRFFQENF
# [11] = compound effects on lung adenocarcinoma cell viability – A549, calcein-AM fluorescence, 48 h, basal, profiling panel (AID 1162); conditions: higher = more signal; also: test concentration not given here
# [12] = compound effects on differentiated 3T3-L1 adipocyte viability – cell-based, 3T3-L1 adipocytes, calcein-AM fluorescence, 48 h, basal, profiling panel (AID 1163); conditions: 3T3-L1 adipocytes viability, higher = more signal; also: test concentration not given here
# [13] = compound effects on hepatocellular carcinoma cell viability – HepG2, calcein-AM fluorescence, 48 h, basal, profiling panel (AID 1164); conditions: higher = more signal; also: test concentration not given here
# [14] = compound effects on multiple myeloma cell viability – MM1S, calcein-AM fluorescence, 48 h, basal, profiling panel (AID 1165); conditions: higher = more signal; also: test concentration not given here
# [15] = calcein-AM signal in unstimulated myeloma cells – cell-based, calcein-AM fluorescence, 48 h, PK04 Diversity Set, profiling panel (AID 1166); conditions: RPMI8226 myeloma viability, higher = more signal;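 also: cells grown under basal conditions without added stimulus; test concentration not given here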
# [16] = JC-1 mitochondrial signal, unstimulated HepG2 cells – cell-based, JC-1 fluorescence, 24 h, 100 nL compound, profiling panel (AID 1167); conditions: HepG2 mitochondrial potential, higher = more signal; also: test concentration not given here
# [17] = JC-1 mitochondrial signal, unstimulated adipocytes – cell-based, JC-1 fluorescence, 3T3-L1 adipocytes, 24 h, 100 nL compound, profiling panel (AID 1168); conditions: JC-1 mitochondrial fluorescence, higher = more signal, called active from +8 up or from −8 down; also: test concentration not given here
# [18] = JC-1 mitochondrial signal, unstimulated myeloma cells – cell-based, JC-1 fluorescence, RPMI8226, 24 h, 100 nL compound, profiling panel (AID 1169); conditions: JC-1 mitochondrial potential fluorescence, higher = more signal; also: test concentration not given here
# [19] = JC-1 mitochondrial signal, unstimulated MM1S myeloma – cell-based, JC-1 fluorescence, 24 h, 100 nL compound, profiling panel (AID 1170); conditions: MM1S mitochondrial potential, higher = more signal; also: test concentration not given here
# [20] = resazurin metabolic signal in A549 cells – cell-based, resazurin fluorescence, 24 h, PK04 Diversity Set, profiling panel (AID 1171); conditions: A549 viability, higher = more signal, called active from +8 up or from −8 down; also: test concentration not given here
Compound,z-score [1],composite z-score [2],z-score [3],z-score [4],z-score [5],z-score [6],z-score [7],z-score [8],z-score [9],z-score [10],z-score [11],z-score [12],z-score [13],z-score [14],z-score [15],z-score [16],z-score [17],z-score [18],z-score [19],z-score [20]
COc1cc(CO)ccc1OC(C)=O,1.48 (inactive),-0.157,-0.92 (inactive),-1.73 (inactive),-0.798 (inactive),-2.47 (inactive),1.03,-4.55 (inactive),-1.36 (inactive),-0.667,0.653,0.584,1.04,1.12,1.19,0.302,0.791 (inactive),0.41,0.433,-1.08 (inactive)
CC(C)NC(=O)[C@@H]1c2ccccc2C(=O)N(Cc2ccccc2)[C@H]1c1ccc(CO)cc1,-0.355 (inactive),0.108,1.36 (inactive),0.573 (inactive),1.65 (inactive),0.351 (inactive),0.0506,-0.767 (inactive),0.333 (inactive),-1.66,0.831,-0.46,-0.116,-1.42,-0.238,0.681,-1.5 (inactive),0.00231,-0.0636,0.748 (inactive)
COCCOC(=O)N1C(=O)[C@@]2(c3cc(C#Cc4ccc(OC)cc4)ccc31)[C@H](C(=O)N1CCN(c3ncccn3)CC1)[C@H]1C(=O)O[C@H](c3ccccc3)[C@H](c3ccccc3)N1[C@@H]2c1ccc(O)cc1,0.831 (inactive),0.0773,1.39 (inactive),-0.306 (inactive),-0.119 (inactive),-0.541 (inactive),1.59,0.586 (inactive),0.19 (inactive),1.98,1.23,1.26,0.986,0.973,0.806,-0.013,2.2 (inactive),0.157,0.193,1.31 (inactive)
C=C(C(=O)CC[C@H](OC(C)=O)c1ccc(OCCO)cc1)C(C)C,2.32 (inactive),0.0004,1.73 (inactive),-0.266 (inactive),-1.84 (inactive),-0.944 (inactive),0.823,-3.44 (inactive),-1.75 (inactive),-3.36,-0.809,-0.38,-1.22,-0.984,-1.73,-1.05,-0.00642 (inactive),0.364,0.19,-0.358 (inactive)
CC(c1ccccc1)C(O)C1C=CC2C(=O)NC(=O)C2N1Nc1ccccn1 (stereo not given),-0.671 (inactive),0.314,0.887 (inactive),0.561 (inactive),-0.255 (inactive),0.801 (inactive),-0.8,-0.479 (inactive),-3.8 (inactive),-1.79,0.405,-0.309,0.925,-0.275,0.291,0.0592,-0.739 (inactive),0.568,-0.533,-0.81 (inactive)
CN1C(=O)C2C=CC(C(O)c3ccccn3)N(Nc3ccccc3)C2C1=O (stereo not given),-0.434 (inactive),-0.093,0.844 (inactive),1.09 (inactive),-0.197 (inactive),1.12 (inactive),-0.669,-1.35 (inactive),-4.52 (inactive),-2.9,0.169,-0.103,-0.164,-0.309,0.497,-0.562,-0.234 (inactive),0.184,0.0223,-0.205 (inactive)
CC(C)CNC(=O)[C@@]1(c2ccc([N+](=O)[O-])cc2)CC(=O)N(CC23CC4CC(CC(C4)C2)C3)[C@@H]1c1ccc(CO)cc1,2.76 (inactive),0.227,2.75 (inactive),-0.14 (inactive),0.856 (inactive),-0.36 (inactive),0.802,-0.129 (inactive),-1.06 (inactive),0.965,-0.642,1.57,-0.715,-2.68,-3.66,0.0331,0.226 (inactive),-1,0.857,-2.47 (inactive)
COCCCNC(=O)[C@@]1(CCC(=O)OC(C)(C)C)N=C(c2ccc(OCCCO)cc2)O[C@H]1c1ccccc1CN=[N+]=[N-],0.369 (inactive),0.428,23.2 (active),4.71 (inactive),1.35 (inactive),0.883 (inactive),0.0769,1.95 (inactive),2.2 (inactive),2.48,0.463,0.892,-0.244,0.153,-0.853,0.88,-0.736 (inactive),0.665,0.5,0.155 (inactive)
CCOC(=O)C[C@H]1[C@H](OC(=O)c2ccccc2-c2ccccc2)[C@@H](NC(=O)Cc2ccc(OC)cc2)c2cc(OCCCO)ccc2N1C(=O)c1ccccc1,-1.14 (inactive),-0.0877,1.57 (inactive),0.316 (inactive),0.432 (inactive),0.208 (inactive),-0.127,1.02 (inactive),1.15 (inactive),-0.26,0.369,-0.8,0.41,-0.0609,0.0629,0.915,0.0962 (inactive),-0.0457,0.213,0.407 (inactive)

# — PubChem BioAssay
